The values below come from PubChem BioAssay AID2380 (Sanford-Burnham Center for Chemical Genomics, 2010).

The campaign covered roughly 330,000 compounds. About 960 (0.29%) were called active. The list comes from a sample in which actives are over-represented; it also holds similar structures and randomly drawn compounds. Unmarked numbers belong to inactive results.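 How the source made its calls: active means compounds whose signal lies at least 3.5 SD above the mean of all wells on their plate; inactive means the rest.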

This experiment is described as follows: inducers of MIN6 beta-cell proliferation, primary screen, ATP luminescence, uHTS (AID 2380).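 Further: 0% = DMSO-treated cells in low-serum medium and 100% = 10% serum control.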 As to conditions: MIN6 cells proliferation, ATPlite luminescence, 48 h; at 10 µM; stronger effect = higher value; 100% = growth in 10% serum; cells starved in 0.2% serum. For orientation: Cellular ATP, detected with luciferase, serves as a proxy for viable cell number.
Turning to `O=C(CSc1nc2ccccc2[nH]1)N/N=C/C=C\c1ccccc1[N+](=O)[O-]`, the proliferation is 6.1% (active).

Take `Cc1nn(C(C)C(=O)NCCC2=CCCCC2)c(=O)c2nn(-c3ccccc3)c(C)c12` (stereo unspecified): the proliferation was 11.7% (active).

Consider `CCn1c(SCC(=O)N/N=C/C=C/c2ccccc2[N+](=O)[O-])nnc1-c1ccccc1`, for which the proliferation is -1.08%.

For `O=[N+]([O-])c1ccc2c(c1)C(N1CCOCC1)/C(=C/C1(O)CCCCC1)O2` (stereo unspecified), the proliferation was -1.4%.

For the compound `COCCCNC(=O)Cn1c(=O)n(Cc2ccccc2Cl)c(=O)c2cc(OC)c(OC)cc21`, the proliferation is -2.84%.

With `CCCn1c(C)cc(/C=C(\C#N)C(=O)OCC(=O)Nc2cc(OC)c(OC)c(OC)c2)c1C`, the proliferation is -0.86%.

As for `CN1C(=O)[C@H]2[C@@H](C3CC3)N3C(=O)CN(Cc4ccccc4)C(=O)[C@@]3(C)[C@H]2C1=O`, the proliferation was 3.27%.

For `COc1ccccc1N=C(C)C1=C(O)COC1=O`, the proliferation is -1.39%.

Regarding `COc1ccccc1C(=O)N1CCN=C1SCc1cccnc1`, the proliferation is 0.39%.

Take `O=C(NNC(=O)C(O)c1ccccc1)NC1CCCCC1` (stereo unspecified): the proliferation was -1.83%.

For the compound `COc1cccc(CNC(=O)CCC2CCCN(C(=O)c3cc(C)[nH]n3)C2)c1` (stereo unspecified), the proliferation was 0.78%.

As for `COCCNc1nc(-c2ccccc2)nc2c1oc1ccccc12`, the proliferation is 6.28% (active).

`O=C(c1ccco1)N1CCN(C(=O)c2ccc(COc3ccc(F)cc3)o2)CC1`: the proliferation is 6.29%.

For the compound `Cc1cccc2c1-c1sc(C(=O)NCCCN3CCc4ccccc4C3)cc1CO2`, the proliferation is -7.36%.

`O=C(c1ccc2c(c1)N(Cc1ccc(F)cc1)C(=O)c1ccccc1S2(=O)=O)N1CCN(c2ccccn2)CC1`: the proliferation was -0.68%.

In the case of `COc1cc2c(cc1OC)C(C(=O)NCc1ccco1)C1c3ccccc3CCN1C2=O` (stereo unspecified), the proliferation is 9.44% (active).

As for `CCOC(=O)N1CCN(C(=O)c2ccc3nc4cc(Cl)ccc4c(=O)n3c2)CC1`, the proliferation is -2.76%.

For the compound `Cc1ccc(OCC(=O)Nc2ccc(NC(=O)c3cccs3)cc2)c(C)c1`, the proliferation was 0%.

On to `Cc1cc(NC(=O)c2ccco2)c(=O)n(Cc2c(F)cccc2Cl)c1`, for which the proliferation is 6.29% (active).

As to `Cc1ccc(NC(=O)c2ccc(S(=O)(=O)NCC3CCCO3)cc2)cc1C` (stereo unspecified), the proliferation was -3.24%.

Take `C=CCOC(=O)C1=C(C)OC(N)=C(C#N)C1c1ccc(F)cc1` (stereo unspecified): the proliferation was -0.46%.

`CCC(NC(=O)c1ccccc1NC(=O)c1ccccc1)C(=O)NNC(=O)CSc1nc2ccccc2o1` (stereo unspecified): the proliferation was -0.4%.

`CCOC(=O)N1CCN(C(=O)c2cn(C)c3ccc(S(=O)(=O)N4CCCC4)cc3c2=O)CC1`: the proliferation was -0.22%.

On to `O=c1c2ccccc2c(-c2ccc(Br)cc2)nn1Cc1ccccc1`, for which the proliferation is -5.75%.

With `O=S(=O)(NCc1ccc(Cl)cc1Cl)c1cccs1`, the proliferation is -2.31%.

For the compound `CC(C)C(=O)Nc1c2c(nn1-c1ccccc1)CSC2`, the proliferation was 0.9%.

Take `CCOC(=O)Nc1sc(C(=O)N(C)C)c(C)c1C(=O)OCC`: the proliferation was 7.91% (active).

For `COc1ccc(-c2nnn(Cc3nc(N)nc(N4CCCCC4)n3)n2)cc1`, the proliferation was 8.76% (active).

Take `COc1ccc(-n2nnnc2SCc2nc(N)nc(N3CCOCC3)n2)cc1`: the proliferation was -2.85%.

Regarding `COc1ccc(CCn2c(=N)c(C(=O)NCc3ccco3)cc3c(=O)n4cccc(C)c4nc32)cc1`, the proliferation is 10.3% (active).

As to `OCc1ccc(-c2ccccc2)c(-c2ccccc2)c1`, the proliferation is -3.43%.

On to `C=CCn1c(=O)c(C(=O)NCc2ccc3c(c2)OCO3)c(O)c2ccccc21`, for which the proliferation was -5.37%.

For the compound `O=C(O)c1cc(S(=O)(=O)N(Cc2ccccc2)c2cccc(C(F)(F)F)c2)ccc1Cl`, the proliferation was -1%.

On to `COC(=O)COc1ccc(S(=O)(=O)N2CCOCC2)cc1`, for which the proliferation was -2.03%.

For the compound `COc1cccc(CNC(=O)CCC2CCCN(C(=O)c3ccc(F)c(Cl)c3)C2)c1` (stereo unspecified), the proliferation is -1.84%.

As to `CCCCn1c(N)c(N(CCOC)C(=O)c2cccc(S(=O)(=O)N3CCCCC3)c2)c(=O)[nH]c1=O`, the proliferation is 1.76%.

With `COc1ccc(Cl)cc1S(=O)(=O)Nc1cccc(C(=O)O)c1`, the proliferation was -0.59%.

`C=CCn1nc(-c2ccccc2)c2c(C)onc2c1=O`: the proliferation was 2.27%.

Turning to `Cc1ccc(S(=O)(=O)N2CCN(C)CC2)cc1C(=O)NC1CCCCC1`, the proliferation was -0.96%.

On to `COC(=O)Nc1sc2nc(C)cc(C)c2c1-n1cccc1`, for which the proliferation is 8.22% (active).

Consider `Cc1nn(C(C)C(=O)N2CCOCC2)c(=O)c2nn(-c3ccccc3)c(C)c12` (stereo unspecified), for which the proliferation was -0.46%.

On to `Cc1ccc(-n2c(SCC(=O)N/N=C/C=C/c3ccccc3[N+](=O)[O-])nc3ccccc3c2=O)cc1`, for which the proliferation is -2.84%.

Regarding `CCC(C)NC(=O)/C=C/c1ccc(S(=O)(=O)NCc2ccco2)cc1` (stereo unspecified), the proliferation was -2.61%.

For `CN1CCN(C2Cc3ccc(Cl)cc3Sc3ccc(F)cc32)CC1` (stereo unspecified), the proliferation is -4.32%.

For `Cc1cc(C)c2c(-n3cccc3)c(NC(=O)OCc3ccccc3)sc2n1`, the proliferation is -5.05%.

In the case of `CC1(C)O[C@@H]2[C@H](O1)[C@@H](CO)O[C@H]2n1c(N2CCCCC2)nc2c(N)ncnc21`, the proliferation is 1.62%.

With `CC(=O)c1cnc(-c2ccccc2)s1`, the proliferation is 8.82% (active).

As for `CCC1(C)Cc2c(sc3nnn(CC(=O)Nc4ccc(Cl)cc4)c(=O)c23)CO1` (stereo unspecified), the proliferation is -4.3%.

As to `CCN1C(=O)[C@@H]2[C@@H](c3ccc(-c4ccccc4)cc3)N3CCCC[C@@]3(C(=O)OC)[C@@H]2C1=O`, the proliferation was -7.4%.

Regarding `O=C(CN1CCN(c2ccc(Cl)cc2)CC1)NCc1cccs1`, the proliferation is 0.22%.

Consider `O=C(COC(=O)c1ccccc1)Nc1cccc(S(=O)(=O)N2CCOCC2)c1`, for which the proliferation is 1.39%.

As to `COc1ccccc1N(C)C(=O)c1cc(S(=O)(=O)N2CCc3ccccc32)cn1C`, the proliferation is -2.09%.

For `Cc1cccc(CN2CCC(n3nccc3NC(=O)c3ccccc3C)CC2)n1`, the proliferation was 0.34%.

For the compound `COc1cc2cc(CN(CCN3CCCC3)C(=O)Nc3ccccc3Cl)c(=O)[nH]c2cc1OC`, the proliferation was -1.42%.

As for `COc1ccc(OCC(=O)OCCN(C)C)cc1`, the proliferation was 0.06%.

`Cc1ccc2c(c1)N(C(=O)CCC(=O)NCc1cccnc1)CCO2`: the proliferation was 1.08%.

As for `COc1cccc(CNC(=O)C2CCCN(c3ncnc4c3nc3n4CCCCC3)C2)c1` (stereo unspecified), the proliferation is 7.08% (active).

In the case of `Cc1ccc(NC(=O)c2cccs2)cc1S(=O)(=O)N(C)C`, the proliferation was 0.43%.

Take `COc1cccc(CNC(=O)CCC2CCCN(C(=O)c3ccoc3C)C2)c1` (stereo unspecified): the proliferation is 12.3% (active).

In the case of `CC1(C)Cc2c(sc(NC(=O)C(=O)NCC3CCCO3)c2C(=O)O)CO1` (stereo unspecified), the proliferation was -1.4%.

With `CN(CC(=O)Nc1c(Cl)cccc1Cl)C(=O)c1ccncc1`, the proliferation was -1.79%.
